High-throughput results: PubChem BioAssay, National Center for Advancing Translational Sciences (NCATS)
A selection: hits, their analogues and other compounds. The true share with any hit is near 10%.
3T3 cytotox: Cytotoxic Profiling in NIH 3T3 Cell Line of Diverse Libraries Using Quantitative High-Throughput Screening | NIH 3T3 viability, CellTiter-Glo ATP luminescence, 48-72 h | Potency, µM (highest dose often 96.7 µM), inactives show top-dose activity change, negative = cytotoxicity, most hits filed as inhibitors | 94,000 tested, 4.3% active; note: % is set by controls: 0 for no effect and ±100 for the full control effect; nearly all actives have a fitted effect of over 55% in size
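Mouse fibroblast NIH 3T3 cells, 400 per well, received compound via pintool and were incubated for 48 or 72 hr prior to CellTiter-Glo ATP luminescence measurement.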
HEK293 tox: Cytotoxic Profiling in HEK 293 Cell Line of Diverse Libraries Using Quantitative High-Throughput Screening; AID 1345083, 2018; Potency, µM (top dose mostly 115 µM), without a hit: top-dose activity change, negative = cytotoxicity, most hits filed as inhibitors; 94,000 tested, 6.6% active; HEK 293 viability, ATP luminescence (CellTiter-Glo), 48-72 h; note: % is set by controls: 0 for no effect and ±100 for the full control effect; nearly all actives have a fitted effect of over 60% in size
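Luminescence from cellular ATP, measured with CellTiter-Glo, indicates HEK 293 viability. Cells plated at 250 cells/well are treated with compound for 48 or 72 hr at 37 degree Celsius before reagent addition.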
hNpr1 antagonist: Natriuretic polypeptide receptor (hNpr1) antagonism - Primary qHTS | AID 1347048, 2019 | Potency, µM (highest dose often 46.3 µM), inactives show top-dose activity change, negative = inhibition, actives largely listed as inhibitors | HEK293 hNpr1 GloSensor cGMP, ANP-stimulated luminescence | Atrial natriuretic peptide receptor 1 (Homo sapiens), P16066 | 76,000 tested, 1.6% active; calls by dose curve; note: % is set by controls: 0 for no effect and ±100 for the full control effect; nearly all actives have a fitted effect of over 60% in size
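HEK293 cells stably expressing human Npr1 and cGMP GloSensor pGS-40F, loaded 2 h with 2% GloSensor reagent, given compound 30 min at room temperature. Luminescence read before and 20 min after 0.1 nM hNppA.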
FLuc inh: Firefly luciferase inhibition profiling of diverse chemical library using quantitative high-throughput screening | Luciferin 4-monooxygenase (Photinus pyralis), P08659 | purified P. pyralis luciferase, luminescence, biochemical | Potency, µM (series often up to 115 µM), actives largely listed as inhibitors | 76,000 tested, 2.5% active; note: % is set by controls: 0 for no effect and ±100 for the full control effect; nearly all actives have a fitted effect of over 65% in size
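FLuc 10nM, D-luciferin 10uM, ATP 10uM, Mg acetate 10mM, Tris acetate pH 7.5, Tween/BSA; cpd qHTS; enzyme added last; CCD luminescence.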
GPT2 inhibitor: Primary qHTS assay for inhibitors of Glutamate pyruvate transaminase 2 (GPT2); Alanine aminotransferase 2 (Homo sapiens), Q8TD30; Recombinant GPT2, coupled pyruvate oxidase/HRP Amplex Red fluorescence; Potency, µM (highest dose often 57.7 µM), for inactives: top-dose activity change, negative = inhibition, hits mostly inhibitors; 100,000 tested, 0.25% active; AID 1671188, 2021; note: % is set by controls: 0 for no effect and ±100 for the full control effect; nearly all actives have a fitted effect of over 60% in size
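GPT2 10ng/uL, a-KG 250uM, L-Ala 2mM, HEPES pH7.5 + 0.0001% Tween; 30 min RT. Then Amplex mix (PO/HRP/ThPP), 30 min RT dark, fluorescence. AOA 50uM used as positive control.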
Npr1 antag conf: Natriuretic polypeptide receptor (hNpr1) antagonism - Confirmation | AID 1347044, 2019 | shares compounds with hNpr1 antagonist | Potency, µM (highest dose often 57.6 µM), without a hit: at the highest dose activity change, negative = inhibition, most hits filed as inhibitors | HEK293 hNpr1 cGMP GloSensor luminescence, ANP-stimulated | 1,400 tested, 76% active; calls by dose curve; note: nearly all actives have a fitted effect of over 70% in size
Npr2 selectivity: Natriuretic polypeptide receptor (hNpr2) antagonism - Subtype selectivity assay. shares compounds with hNpr1 antagonist. HEK293 hNpr2 GloSensor cGMP luminescence, CNP-stimulated. Potency, µM (series often up to 57.6 µM), for the others: at the top dose activity change, negative = inhibition, usual class: inhibitors. 1,400 tested, 67% active. AID 1347046, 2019; calls by dose curve; note: nearly all actives have a fitted effect of over 70% in size
FLuc counter: Natriuretic polypeptide receptor (hNpr1) antagonism - Confirmation firefly luciferase (FLuc) inhibition counterscreen; purified FLuc enzyme, luminescence, Km substrate; AID 1347047, 2019; 1,400 tested, 0.7% active; Potency, µM (titrated, usually from 57.6 µM), without a hit: at the highest dose activity change, negative = inhibition, hits mostly inhibitors; shares compounds with hNpr1 antagonist; note: series mostly up to about 58 µM; 0% is about no effect
GloSensor cGMP: Natriuretic polypeptide receptor (hNpr1) antagonism - Counterscreen GloSensor control cell line | Potency, µM (doses to about 57.6 µM), for the others: top-dose activity change, negative = inhibition, actives largely listed as inhibitors | 1,400 tested, 69% active | shares compounds with hNpr1 antagonist | AID 1347051, 2019 | HEK293 GloSensor cGMP, SNP-stimulated, luminescence; calls by dose curve; note: % is set by controls: 0 for no effect and ±100 for the full control effect; nearly all actives have a fitted effect of over 70% in size
Active calls of the source: *; i = inactive; ? = inconclusive; nt = no result given; [ ] = dose if it differs, or a comment. Unless noted, calls come from the whole dose curve; as a rule, active = well fitted curve in the direction sought with a large enough effect; inconclusive = small, poorly fitted or top-dose-only effect, or another doubt; inactive = no such curve, though single readings can be large; an effect the other way counts as inactive or inconclusive. Potency is the fitted concentration of half-maximal effect.

SMILES | 3T3 cytotox | HEK293 tox | hNpr1 antagonist | FLuc inh | GPT2 inhibitor | Npr1 antag conf | Npr2 selectivity | FLuc counter | GloSensor cGMP
COc1cccc([S+](=O)([O-])N2CCc3nc(C(C)C)nc(-c4ccc(Cl)cc4)c3C2)c1 | -11% | ? | -5% | i | -2% | nt | nt | nt | nt
COc1ccc(NC(=O)C2CCN(C(=O)c3ncn4c3COC(c3ccc(F)cc3)C4)CC2)cc1F (stereo not drawn) | 0% | -8% | -2% | ? | i | nt | nt | nt | nt
Cc1noc(C)c1C(=O)NC1CCN(c2ccc3nnc(C4CC4)n3n2)C1 (stereo not drawn) | -21% | 2% | nt | nt | nt | nt | nt | nt | nt
CCOc1ccccc1C1NC(=O)N(CC(=O)Nc2cccc(C(C)C)c2)C2=C1C(=O)OC2 (stereo not drawn) | ? | ? | ? | i | i | ? | ? | -1% | ?
O=C(Nc1ccc(Cl)cc1)N1CCN(C(=O)c2nc3cccnc3n(C3CCCC3)c2=O)CC1 | ? | -10% | nt | nt | i | nt | nt | nt | nt
COc1cccc(-c2noc(CC3CCN(C(=O)c4ccc(OC)c(OC)c4)CC3)n2)c1 | ? | ? | 11µM* | i | 1% | 9.7µM* | 12µM* | 1% | 11µM*
CCCc1noc(-c2cccn3c(CNC(=O)c4ccc(C)cc4)nnc23)n1 | -17% | -2% | -12% | i | -17% | nt | nt | nt | nt
COc1cccc(-c2noc(CC3CCN(C(=O)c4cccc(Cl)c4)CC3)n2)c1 | ? | ? | 8.9µM* | i | i | 7.7µM* | 11µM* | -12% | 7.7µM*
O=C(Cc1c[nH]c2ccccc12)N1CCCN(c2cc(-c3ccc(Br)cc3)[nH]n2)CC1 | 35µM* | ? | 16µM* | i | ? | 24µM* | 27µM* | -7% | 27µM*
CC1(c2noc(C3CCOCC3)n2)CCN(Cc2ccc(Cl)cc2F)CC1 | -29% | ? | 13µM* | i | -3% | 24µM* | 24µM* | 7% | 22µM*
c1ccc(Nc2ncc(-c3ccccc3)c3c2OCC3)cc1 | ? | ? | -29%[70.6 µM] | ? | i | nt | nt | nt | nt
CCCN1CCC2(CCN(C(=O)c3ccccc3C)CC2)Oc2ccccc21 | ? | ? | 26% | i | 3% | nt | nt | nt | nt
COc1ccc(C(=O)N2CCC3(CC2)OC(=O)N(Cc2ccccc2)C3(C)c2cccnc2)cc1 (stereo not drawn) | ? | i | 5% | i | -12% | nt | nt | nt | nt
OC(c1cccc(C(F)(F)F)c1)c1nc(Nc2ccc3c(c2)OCO3)n[nH]1 (stereo not drawn) | ? | ? | ? | i | 1%[88.5 µM] | ? | ? | -14%[86.2 µM] | ?
COc1ccc(CN2CCc3nc(C(=O)NCCOc4ccccc4)oc3CC2)cn1 | ? | ? | ? | i | -1%[88.5 µM] | 44µM* | ? | -1%[86.2 µM] | ?
CCc1noc(-c2nc(-c3ccccc3OC)no2)n1 | -6% | ? | -2% | i | -13% | nt | nt | nt | nt
O=C(Nc1ccc(Oc2ccccc2)cc1)O[C@@H]1CO[C@H]2[C@@H]1OC[C@@H]2NS(=O)(=O)c1ccc(Cl)cc1 | 32µM* | 35µM* | ? | i | -2% | 11µM* | 12µM* | -13% | 9.7µM*
CCOc1ccc(C(=O)N2CCCN(c3cc(-c4ccc(Cl)cc4)[nH]n3)CC2)cc1OCC | ? | ? | 11µM* | i | i | 15µM* | 17µM* | 5% | 15µM*
O=C(Nc1ccc(Cl)cc1)c1nc2c(o1)CCN(Cc1cccc(F)c1)CC2 | ? | ? | 7.9µM* | i | -4%[88.5 µM] | 11µM* | 16µM* | -23%[86.2 µM] | 11µM*
COc1ccc(NC(=O)c2ccc3c(c2)N(C)C2CCCCN2C3=O)cc1OC (stereo not drawn) | ? | ? | 0% | i | 3% | nt | nt | nt | nt
O=C(NCCc1ccc(F)cc1)c1cc(-c2ccccc2)c2nncn2n1 | ? | ? | nt | nt | i | nt | nt | nt | nt
Cc1ccccc1S(=O)(=O)N1CCCC(CCC(=O)NCCN(C)C2CCCCC2)C1 (stereo not drawn) | ? | ? | -27% | i | i | nt | nt | nt | nt
CC1=NS(=O)(=O)N(C)C=C1C(=O)OCc1nc(Cc2ccc(C)cc2)no1 | -22% | -27% | 11µM* | i | i | 22µM* | ? | 2% | 19µM*
N#Cc1ccc(CN2CCc3nc(C(=O)Nc4cccc(C(F)(F)F)c4)oc3CC2)cc1 | ? | ? | 14µM* | i | -9% | 17µM* | 19µM* | -8% | 11µM*
c1ccc2[nH]c([C@H]3CCN(CC4CCCCC4)C3)nc2c1 | ? | ? | -8%[70.6 µM] | ? | 4%[88.5 µM] | nt | nt | nt | nt
O=C(c1ccncc1)N1CCC2(CC1)N=C(c1ccccc1)NO2 | i | 7% | 4% | i | i | nt | nt | nt | nt
COc1cccc(-c2c(C(=O)N3CCN(C)CC3)nc3sccn23)c1 | 1% | -1% | nt | nt | 3% | nt | nt | nt | nt
O=C1c2c(nc(CNCc3cccc(F)c3)n2Cc2ccccc2)NCCN1Cc1cccc(Cl)c1 | ? | ? | -24% | i | -2% | nt | nt | nt | nt
